Data on 61 sequences can be found in the supplement of paper PMC11417369.

± gives the standard deviation of the averaged measurements. In all, about 25,000 sequences were measured (“ln(normalized median fluorescence intensity)”: median about 7.9, highest 2% from about 11 on). This is one part of a sample in which the highest values are shown more often than they occur.

The test has as its system PfAP2-I AP2 domain 3 (GST-tagged). The experiment in a line: gcPBM binding intensity (ln(normalized median fluorescence intensity)); higher = stronger DNA binding. The gist of the method:
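Probes on an Agilent 4 × 180k array were primer-extended, double-stranded and 36 bp long, taken from intergenic genomic regions, with negative controls added. GST-tagged P. falciparum DNA-binding domains from E. coli, about 25 μg on average, were applied to the array for 1 h in 1× PBS containing 1% milk, 0.2 mg/ml BSA, 0.5% salmon testes DNA and 0.03% Triton X-100. Binding intensity, obtained after Alexa488 anti-GST antibody detection and a 488 nm scan, is the highest Masliner-normalised natural-log median intensity across replicate spots of either probe orientation.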
For the sequence “ATTTTTTTTTAATGCAATATATTTTGAAAATTTTAT [CACACA_negctrl_site753]”, the “gcPBM binding intensity (ln)” value was 8.62 ± 0.27.

In the case of “CGGATGAATATATATGCACACATCTTTTGTAAAAAT [CACACA_site3190]”, the “gcPBM binding intensity (ln)” value is 9.16 ± 0.11.

“TATCATTTATATATGTGTACTTATTTATTTATTTAT [XGTACX_site7961]”: the “gcPBM binding intensity (ln)” value came out at 7.96 ± 0.28.

For the sequence “TCTTTTTTGAACTAGCGTACATGAAAATATTTATAG [XGTACX_site7359]”, the “gcPBM binding intensity (ln)” value is 7.83 ± 0.28.

In the case of ATAACAAAAATCCTTGTGCACTATTTTAATAGAGTC, the “gcPBM binding intensity (ln)” value was found to be 11.4 ± 0.12.

On to “ATATATTATGGGTGTGCACACAATATTTATATGTTC [CACACA_site2270]”, for which the “gcPBM binding intensity (ln)” value turned out to be 9.59 ± 0.23.

Consider “ATCAAATTTGGACATGCATGTGTGTGTAAAACCATG [TGCATGCA_site309]”, for which the “gcPBM binding intensity (ln)” value was 8.52 ± 0.41.

With TATTAATTTAAATGGGTGCAAAACCTATATAAATAT, the “gcPBM binding intensity (ln)” value was 10.6 ± 0.55.

Regarding “ATATATATTAATTTTGTGCACAAATGGAAATGTTTG [GTGCAC_site9971]”, the “gcPBM binding intensity (ln)” value was determined as 11 ± 0.2.

On to “ATTAGCAACATTGATAAATATAAACACACGAAAACA [TGCATGCA_negctrl_site97]”, for which the “gcPBM binding intensity (ln)” value stood at 8.09 ± 0.68.

Take “ATTAATTTTATATATGCACACAAAATATGTTCATAT [CACACA_site9350]”: the “gcPBM binding intensity (ln)” value turned out to be 9.13 ± 0.099.

Regarding “AAATACTTAACATTGGTGCATATTTGTAAAATTATT [GTGCAC_site9515]”, the “gcPBM binding intensity (ln)” value stood at 10.3 ± 0.55.

In the case of “CCTTTTTCTACTTTCTCACACATATTAAGAATTATA [CACACA_site5621]”, the “gcPBM binding intensity (ln)” value is 8.29 ± 0.51.

For the sequence ATACTATTTAAATGGGTGCTAAAAATAACAAAAATT, the “gcPBM binding intensity (ln)” value came to 9.65 ± 0.085.

Take “AAAAATATAATATAATGTACACATAAACAAAAAAAA [XGTACX_site3658]”: the “gcPBM binding intensity (ln)” value came to 7.92 ± 0.57.

As for “TAATTGATTCTTCACCGTACTCACACATATATATAT [XGTACX_site6530]”, the “gcPBM binding intensity (ln)” value came to 8.99 ± 0.085.

Turning to “TAAATTAAAAAACATAAACTATTGGAAACGCATTGA [CACACA_negctrl_site935]”, the “gcPBM binding intensity (ln)” value turned out to be 7.57 ± 0.64.

Regarding “ATATATCATAAATAAATGAAAATATTTTCTATGTGT [CACACA_negctrl_site689]”, the “gcPBM binding intensity (ln)” value worked out at 7.77 ± 0.62.

For the sequence “AAATAAAAAAGTAGTACACACTTCACGATATTTTTT [CACACA_site6015]”, the “gcPBM binding intensity (ln)” value was 7.89 ± 0.43.

With “ATATATATTTTTAATTGTACAGAATTAAAAATATTG [XGTACX_site1967]”, the “gcPBM binding intensity (ln)” value was 7.64 ± 0.45.

“TTTATTTTCCAAAGGGTGCACATAGTTAAAACGATA [GTGCAC_site9855]”: the “gcPBM binding intensity (ln)” value came out at 11.1 ± 0.29.

Turning to “TATAAATACTAAAAAAGTACAAAATTTCATAAAAAA [XGTACX_site2709]”, the “gcPBM binding intensity (ln)” value was 7.82 ± 0.59.

Regarding “CATATGTTATATGTAGTGCATTACTATAGGATTTAT [GTGCAC_site9860]”, the “gcPBM binding intensity (ln)” value turned out to be 11.4 ± 0.64.

Take “TTTTCATTTGTGACAGTGCAAAATGTTATATTAAAA [GTGCAC_site9647]”: the “gcPBM binding intensity (ln)” value is 9.99 ± 0.3.

Take “AAAGAAATAAGGTGCACACATATACAGATATATATA [CACACA_site4399]”: the “gcPBM binding intensity (ln)” value was determined as 10.3 ± 0.4.

Consider “TTTTTTTCATAATATACACACAAAAAAAAAAAAAAA [CACACA_site3224]”, for which the “gcPBM binding intensity (ln)” value worked out at 8.12 ± 0.68.

Regarding GTCATCAAGTATTAAGTGCATTAAAAATAAAATATA, the “gcPBM binding intensity (ln)” value worked out at 11.3 ± 0.62.

As for “AAAAATAAAGGGTGTGCACACAAAAATATATATATA [CACACA_site1727]”, the “gcPBM binding intensity (ln)” value amounted to 9.8 ± 0.14.

For the sequence “ACTTCATTTTTTTTATGTACACAGAAGATTTACAAA [XGTACX_site4021]”, the “gcPBM binding intensity (ln)” value worked out at 8.44 ± 0.47.

In the case of “ATCTATATTATTTCTACACACATATCTATAATATGT [CACACA_site7561]”, the “gcPBM binding intensity (ln)” value is 7.85 ± 0.72.

On to “TTTTTTATTTTGTGCACACACATAAAAATATAAATA [CACACA_site6497]”, for which the “gcPBM binding intensity (ln)” value stood at 11.01 ± 0.042.

Turning to “AAAAACTTATATGATACACACGATAAACAAAATAAA [CACACA_site1039]”, the “gcPBM binding intensity (ln)” value was 7.91 ± 0.42.

In the case of “TTGCATTAATTTATGTGTACATATAAATTTTTATTT [XGTACX_site3060]”, the “gcPBM binding intensity (ln)” value turned out to be 8.21 ± 0.15.

On to “CTACCTTTAATATATACACACACATAAAAAAAATAT [CACACA_site8548]”, for which the “gcPBM binding intensity (ln)” value came out at 8.05 ± 0.28.

For the sequence “TTATGAAAAAAATACTGTACACAATATGACGAAAGT [XGTACX_site2283]”, the “gcPBM binding intensity (ln)” value was 8.46 ± 0.42.

With “AAGAAAATATAACAAAGTAAAAACATATTATATATA [TGCATGCA_negctrl_site248]”, the “gcPBM binding intensity (ln)” value was 7.34 ± 0.34.

Regarding “CTTTTTTTTTTTTTTGCACACACATATATAAATATA [CACACA_site3950]”, the “gcPBM binding intensity (ln)” value was 9.74 ± 0.042.

As to “AGAAAGGATATAAGCGTAGCTATATCATAAAAAATG [GTGCAC_negctrl_site332]”, the “gcPBM binding intensity (ln)” value turned out to be 7.58 ± 0.74.

With TTTTGTTATTTTTTAGTGCATATAAAGGTTGTTAAG, the “gcPBM binding intensity (ln)” value amounted to 10.7 ± 0.4.

For “AACTCATAGGAGTGTGCACACAAAAAATTAAAAAAA [CACACA_site8996]”, the “gcPBM binding intensity (ln)” value came to 9.52 ± 0.42.

Turning to “ATAGTTTAATTTATATGTACATATAATATTGATTTG [XGTACX_site7520]”, the “gcPBM binding intensity (ln)” value was 7.89 ± 0.41.

Take “ATTATAAAAGAATTTTTTTTTATTTCATTAAAATAT [CACACA_negctrl_site1137]”: the “gcPBM binding intensity (ln)” value stood at 7.09 ± 0.47.

With “AAAAAATATACATATACACACATATGTATATATAAT [CACACA_site8676]”, the “gcPBM binding intensity (ln)” value is 7.57 ± 0.31.

Take “TCTATGAATTAATATGCATGTAACGTATTTATACTT [TGCATGCA_site669]”: the “gcPBM binding intensity (ln)” value is 7.67 ± 0.83.

With “TTAAAAAAATATAATACACACCAAAAATATGCACAT [CACACA_site5209]”, the “gcPBM binding intensity (ln)” value worked out at 9.6 ± 0.43.

On to “AATTTAATATAATGCACACATAAAAAAAAAAAAAAA [CACACA_site123]”, for which the “gcPBM binding intensity (ln)” value turned out to be 11.2 ± 0.78.

In the case of “AAATATTATAGCACCACACACTTATTTTATTTATAT [CACACA_site7133]”, the “gcPBM binding intensity (ln)” value stood at 10.8 ± 0.55.

CCACGAGAATATATAGTGCATAATAATTTTTTTTTG: the “gcPBM binding intensity (ln)” value was determined as 11.1 ± 0.4.

Consider “TTATATTATATATATAGTACACATGTAATATTTCAA [XGTACX_site1791]”, for which the “gcPBM binding intensity (ln)” value was 7.76 ± 0.35.

With “ACAAATCTAAGATAGTGTACATTTATATATATATAT [XGTACX_site8740]”, the “gcPBM binding intensity (ln)” value was 9.4 ± 0.24.

In the case of “TAAATTTTTTTTTTTTGTACACAAAAATATAATATT [XGTACX_site8151]”, the “gcPBM binding intensity (ln)” value was determined as 7.61 ± 0.31.

GAAAAGCAGATAAATGTGCACATATATGTTTGTATA: the “gcPBM binding intensity (ln)” value is 9.71 ± 0.43.

Consider “ACAAAATTTACAAAATGTACAAAATTTACAAAGTAT [XGTACX_site6463]”, for which the “gcPBM binding intensity (ln)” value amounted to 7.54 ± 0.56.

As for “AAAAATAAAGAAACAGGTACGCATATATTAAGATAT [XGTACX_site8097]”, the “gcPBM binding intensity (ln)” value worked out at 7.98 ± 0.78.

On to “TAATTATTTTAAAAAGTGCATTAAAAGATATTAAAT [GTGCAC_site9694]”, for which the “gcPBM binding intensity (ln)” value turned out to be 11.4 ± 0.56.

Regarding “AATAATATATATTACACACGCATCGTTCATTTATTT [CACACA_site2391]”, the “gcPBM binding intensity (ln)” value is 7.87 ± 0.92.

On to “TTATATAAAGAATGTACACACAGAAATGCACAGACA [CACACA_site5288]”, for which the “gcPBM binding intensity (ln)” value turned out to be 9.43 ± 0.29.

With “TTTGTTCATATTATTGTGCACTTAAACGTAACAAAA [GTGCAC_site9505]”, the “gcPBM binding intensity (ln)” value came out at 11.3 ± 0.39.

For “AAAAAATTTTGAAATTGTACATATATAAAAAATATA [XGTACX_site2629]”, the “gcPBM binding intensity (ln)” value came out at 7.59 ± 0.29.

Consider “AAAGAAATAAGGTGCACACATATACATATATATATA [CACACA_site429]”, for which the “gcPBM binding intensity (ln)” value was 10.3 ± 0.29.

With “TTCTTATTTGTACTAGTGCAATAGAAAATAAATAAA [GTGCAC_site9731]”, the “gcPBM binding intensity (ln)” value stood at 10.9 ± 0.49.
